An excerpt weighted towards active compounds, which were near 3% of everything screened.
IEC-6 cytotox – counter-screen for KLF5 inhibitors: cytotoxicity in IEC-6 cells | IEC-6 cytotoxicity, luminescence viability | inhibition, % at 5 µM | 0.78% of 290,000 active; in the data active = inhibition above about 22%;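 note: 0% = plate median of test compound wells and 100% = cytotoxic reference compound wells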
KLF5 inh – inhibitors of KLF5 expression; 0.23% of 290,000 active; DLD-1 KLF5 promoter-luciferase reporter, luminescence; inhibition, % at 5 µM;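 active = inhibition above a per-plate limit of that plate's mean compound inhibition plus 3 SD, cut at about 60% in these data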;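 note: 0% = DMSO wells and 100% = LY294002 at 200 µM; higher means less KLF5 promoter-driven luciferase light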
aSyn 5UTR inh – MLPCN primary screen, SNCA 5' untranslated region; AID 1813; 0.82% of 300,000 active; inhibition, % (tested at 7.5 µM); alpha-synuclein 5'UTR reporter, inhibitor activity; in the data active = inhibition above about 60%;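 note: H4 neuroglioblastoma cells stably carrying SNCA 5'UTR luciferase fusion; 0% = DMSO wells and 100% = positive control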
CSC inhib – blocks cancer stem cells | cancer stem cell-like cells viability, luminescence | inhibition, % at 7.5 µM | 1.1% of 300,000 active; in the data active = inhibition above about 75%; tested in HMLE shEcad cells
SKKanGAS inh – blocks kanamycin growth of S. pyogenes SKKanGAS strain; BacTiter-Glo, 6 h; inhibition, % at 7.5 µM; 1.3% of 300,000 active; AID 1662;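 active = mean replicate score, as percent of positive control median, at least 50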;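 note: strain carries kanamycin resistance gene driven by streptokinase promoter and grows in 40 µg/ml kanamycin; loss of luminescence reflects streptokinase promoter inhibition or plain growth inhibition; 0% = median of DMSO wells and 100% = positive control at its reference dose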
* marks the source's active call; other numbers are inactive results.

How did C/C(=N\NC(=O)c1cc(-c2cccs2)nc2ccccc12)c1ccccn1 do in these assays?
IEC-6 cytotox: 2; KLF5 inh: -1; aSyn 5UTR inh: 79*; CSC inhib: 136*; SKKanGAS inh: 90*

What do the screens show for `Clc1ccc(CN2CCN(c3ncccn3)CC2)cc1`?
IEC-6 cytotox: -10; KLF5 inh: -26; aSyn 5UTR inh: 7; CSC inhib: 0; SKKanGAS inh: 1

Results for Cc1nc(-c2ccc(S(=O)(=O)Nc3ccc(Br)cc3Cl)s2)cs1 ?
IEC-6 cytotox: 1; KLF5 inh: -4; aSyn 5UTR inh: -1; SKKanGAS inh: 74*

What do the screens show for `Cc1cccc2cc(-c3nc4ccc(C(=O)O)cc4[nH]3)c(=O)oc12`?
IEC-6 cytotox: -1; KLF5 inh: -25; aSyn 5UTR inh: -26; CSC inhib: -4; SKKanGAS inh: 26

Results for Cc1ccc(C(=O)Oc2ccc(Cl)c3cccnc23)cc1[N+](=O)[O-] ?
IEC-6 cytotox: 0; KLF5 inh: 7; aSyn 5UTR inh: -18; CSC inhib: 37; SKKanGAS inh: 51*

Results for Cc1ccc(S(=O)(=O)Nc2ccc(-c3cn4ccc(C)cc4n3)cc2)cc1 ?
IEC-6 cytotox: -1; KLF5 inh: 0; aSyn 5UTR inh: -17; CSC inhib: -12; SKKanGAS inh: 2

What do the screens show for `C[C@@H]1CN([C@@H](C)CO)C(=O)Cc2cc(NC(=O)Nc3ccc(C(F)(F)F)cc3)ccc2O[C@@H]1CN(C)S(=O)(=O)c1ccc(Cl)cc1`?
CSC inhib: 132*

What do the screens show for `Cc1ccc(/C(O)=C/C(=O)C(=O)NC23CC4CC(CC(C4)C2)C3)cc1`?
IEC-6 cytotox: 3; KLF5 inh: -13; aSyn 5UTR inh: -8; CSC inhib: 25; SKKanGAS inh: 54*

Results for COc1ccccc1C(=O)Nc1nc2ccc(S(C)(=O)=O)cc2s1 ?
IEC-6 cytotox: -6; KLF5 inh: -75; aSyn 5UTR inh: -118; CSC inhib: 0; SKKanGAS inh: -8

How did Brc1ccc(N/N=C(/N=Nc2nn[nH]n2)c2ccccc2)cc1 do in these assays?
IEC-6 cytotox: 10; KLF5 inh: 43; aSyn 5UTR inh: 97*; CSC inhib: -10; SKKanGAS inh: 35

What do the screens show for `Cc1ccc(S(=O)(=O)c2c(C)cc(C)[nH]c2=O)cc1`?
IEC-6 cytotox: -1; KLF5 inh: -16; aSyn 5UTR inh: -1; CSC inhib: 5; SKKanGAS inh: 2

How did C=CCOc1c(Br)cc(/C=N/n2c(CC)n[nH]c2=S)cc1Br do in these assays?
IEC-6 cytotox: 10; KLF5 inh: 9; aSyn 5UTR inh: 25; CSC inhib: 28; SKKanGAS inh: -2

What do the screens show for `C[C@@H](NC(=O)c1nc[nH]c1C(=O)N(C)Cc1ccccc1)c1ccccc1`?
CSC inhib: -9

Results for COc1ccccc1OCC(=O)NNC(=S)NC(=O)c1ccco1 ?
IEC-6 cytotox: 1; KLF5 inh: -14; aSyn 5UTR inh: 0; CSC inhib: 6; SKKanGAS inh: 60*

What do the screens show for `COc1ccc(-n2nnnc2SCC(=O)NC(=O)Nc2ccc3c(c2)OCCO3)cc1`?
IEC-6 cytotox: -2; KLF5 inh: -54; CSC inhib: 4

How did Cc1ccc(C)c(-c2cc(C(=O)Nc3sc(C)c(C)c3C(N)=O)c3ccccc3n2)c1 do in these assays?
IEC-6 cytotox: 4; KLF5 inh: 12; aSyn 5UTR inh: -28; CSC inhib: 54; SKKanGAS inh: 70*

How did CC(=O)NC1=NN(C(C)=O)C(C)(c2ccco2)S1 (centres undefined) do in these assays?
IEC-6 cytotox: -2; KLF5 inh: 12; aSyn 5UTR inh: 17; CSC inhib: 21; SKKanGAS inh: -6

How did c1ccc(-c2nnc(-c3c[nH]c4ccccc34)nc2-c2ccccc2)cc1 do in these assays?
IEC-6 cytotox: 0; KLF5 inh: 10; aSyn 5UTR inh: 5; CSC inhib: -8; SKKanGAS inh: 65*

How did O=C(Nc1ccccc1)c1nnsc1S(=O)c1ccc(Cl)cc1 (centres undefined) do in these assays?
IEC-6 cytotox: 6; KLF5 inh: -29; aSyn 5UTR inh: -103; CSC inhib: 106*; SKKanGAS inh: 73*

How did O=C(O)CCc1cc(I)c(Oc2ccc(O)c(I)c2)c(I)c1 do in these assays?
aSyn 5UTR inh: 8; SKKanGAS inh: 97*
